Screens deposited in PubChem BioAssay by several laboratories.
Gli-Sufu block – antagonists of Gli-Sufu signaling; inhibition, % at 5 µM; 340,000 tested, 0.74% active; Sufu-KO-LIGHT fibroblasts, Gli luciferase reporter luminescence;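 active = inhibition above about 55%, limit read from the data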;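 note: 0% = DMSO-treated cells and 100% = wells with medium but no cells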
NR5A2 inv ag – suppresses constitutive activity of human LRH-1. O00482. HEK293T StAR-luciferase reporter, LRH-1 transfected, 24 h. inhibition, % at 3.6 µM. 360,000 tested, 0.13% active;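 active = inhibition above the mean inhibition of all tested compounds plus 3 SD, cut at about 73% in these data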;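 note: 0% = DMSO wells and 100% = reporter-only cells lacking LRH-1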
NCOA2 inhibitor – inhibits human steroid receptor coactivator 2. 370,000 tested, 0.17% active. inhibition, % at 9 µM. AID 651957. Q15596. HEK293 GAL4-SRC2 luciferase reporter, luminescence;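 active = inhibition above the mean inhibition of all tested compounds plus 3 SD, set per campaign, cut at about 52% in these data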;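 note: 0% = DMSO treated cells and 100% = cells given Gossypol at 36 µM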
NCOA1 inh – inhibitors of human steroid receptor coactivator 1 (SRC1) | HEK293 GAL4-SRC1 luciferase reporter, luminescence | inhibition, % at 3.6 µM | Q15788 | 360,000 tested, 0.12% active;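 active = inhibition above the campaign mean plus 3 SD, with each screening campaign given its own cutoff, cut at about 60% in these data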;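 note: 0% = DMSO treated cells and 100% = gossypol at 36 µM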
NCOA3 inh – inhibits human SRC3 coactivator | HEK293 GAL4-SRC3 luciferase reporter, luminescence | inhibition, % at 3.6 µM | 360,000 tested, 0.17% active;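 active = inhibition above a per-campaign cutoff, the mean of all compounds plus 3 SD, cut at about 60% in these data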;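 note: 0% = DMSO-treated cells and 100% = gossypol-treated cells at 36 µM; higher means less SRC3-driven luciferase light from the GAL4 reporter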
Gli-Sufu confirm – confirmation of Gli-SUFU pathway antagonists | inhibition, % at 5 µM | shares compounds with Gli-Sufu block | 2,500 tested, 40% active | Sufu-KO-LIGHT cells, Gli luciferase reporter, luminescence;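 active = mean inhibition at 5 µM reaching about 45%, limit read from the data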;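 note: plate controls were DMSO-treated cells for no effect and wells lacking cells for full effect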
Gli cytotox – cytotoxic in Gli-SUFU antagonist counter-screen | cytotoxicity, % at 5 µM | shares compounds with Gli-Sufu block | Sufu-KO-LIGHT cells cytotoxicity, ATP luminescence | 2,500 tested, 32% active;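 active = mean cytotoxicity at 5 µM above about 25%, limit read from the data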;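 note: cells exposed to compound overnight for roughly 16 to 18 hours; plate controls were DMSO wells with cells for no effect and medium without cells for full effect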
Wnt3a counter – inhibits Wnt3a reporter, counter-screen for Gli-SUFU antagonists. 2,500 tested, 20% active. Wnt-LIGHT cells, Wnt3a-driven luciferase reporter, luminescence. inhibition, % at 6.25 µM. shares compounds with Gli-Sufu block;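 active = mean inhibition above about 25%, limit read from the data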
* hit, by the source's call; . = not tested or not shown. The list is not random: actives were taken first. Their share in the collection is about 0.83%.

SMILES	Gli-Sufu block	NR5A2 inv ag	NCOA2 inhibitor	NCOA1 inh	NCOA3 inh	Gli-Sufu confirm	Gli cytotox	Wnt3a counter
CC(C)C(NS(=O)(=O)c1cccc2nsnc12)C(=O)NC1CCCCC1C (stereo not drawn)	58*	9	.	1	1	28	4	-9
COc1ccc(C(=O)NN(C)c2nc(C(F)(F)F)nc3ccccc23)cc1	56*	17	30	5	38	55*	63*	1
COC(=O)C1CN(C2CC2)CCS(=O)(=O)N1Cc1cn(Cc2ccc(C)cc2)nn1 (stereo not drawn)	.	.	12	.	.	.	.	.
Cc1cc(Nc2ccc(Cl)cc2)nc(NCc2ccccc2)n1	46	20	-6	3	23	.	.	.
Cc1ccc(C(=O)NC2CCN(Cc3ccccc3)CC2)cc1S(=O)(=O)N1CCOCC1	61*	15	14	-2	19	18	19	4
O=C(N/N=C(\c1ccccc1)c1cccnc1)c1ccc(O)cc1	-16	20	11	-2	24	.	.	.
COC(=O)C[C@H]1CC[C@@H]2[C@@H](COc3ccc(NC(=O)c4ccno4)cc3C(=O)N2C)O1	.	.	19	.	.	.	.	.
COC(=O)Oc1ccc(/C=C/C(=O)OC(C)C)cc1OC(=O)OC	53	-106	-27	-67	-73	29	24	-6
Cc1ccnc(NC(=O)c2cccc(NC(=O)Cc3ccccc3)c2)c1	95*	-16	-9	-28	-9	3	25*	-16
CCN(CC)CCNc1ccc(C)c2sc3ccc(O)cc3c(=O)c12	67*	39	-27	63*	64*	69*	12	-45
COc1ccccc1CNC(=O)C1CC(=O)N(c2ccc(C)c(C)c2)C1 (stereo not drawn)	1	2	12	1	19	.	.	.
CCN(Cc1ccncc1)C(=O)c1cc(COc2ccc(F)cc2F)on1	51	14	-11	-10	3	32	-8	-22
CC(=O)Nc1ccc(S(=O)(=O)N2c3ccccc3C(C)=CC2(C)C)cc1	57*	24	-2	-25	13	52*	54*	23
CC1CCN(Cc2ccc(-c3nnn(CC(=O)Nc4ccccc4Cl)n3)cc2)CC1	58*	-20	4	-7	-7	73*	33*	6
CCn1c2c(c(=N)c3c1CCC3)CCC2	-8	-10	32	8	9	.	.	.
O=C(Nc1nc2ccccc2[nH]1)c1ccc(F)cc1	-47	-136	-96	-127	-54	.	.	.
Nc1ccc(N=Nc2ccccc2O)c(N)c1	-4	-108	-17	-92	-74	.	.	.
COc1cccc(NC(=O)NC2CCCCN(Cc3ccc(C)cc3)C2=O)c1 (stereo not drawn)	.	.	9	.	.	.	.	.
O=S(=O)(NCc1ccncc1)c1ccc(Br)s1	70*	28	20	33	23	64*	44*	46*
Cn1nc(CC(=O)Nc2ccc(N3CCN(C(=O)OC(C)(C)C)CC3)cc2)c2ccccc2c1=O	66*	36	25	15	33	78*	39*	37*
CCc1c(C)nc2cc(-c3ccc(OC)c(OC)c3)nn2c1NCC1CC1	74*	-43	-20	-15	-22	74*	27*	35*
COc1ccc(NC(=O)N2CCC(c3nc4ccc(Cl)cc4[nH]3)CC2)cc1OC	.	.	20	.	.	.	.	.
CC(C)C(=O)N1CCN(c2ccccc2NC(=O)COc2ccccc2)CC1	54	24	-1	-28	-7	28	10	-22
C/C(=N\NC(=O)c1c[nH]c2ccccc12)c1ccccn1	-58	-65	-10	-75	-65	.	.	.
O=C(Nc1ccc(Oc2ccccc2)cc1)C1CCCN1S(=O)(=O)c1cccc2cccnc12 (stereo not drawn)	.	.	19	.	.	.	.	.
SMILES	Gli-Sufu block	NR5A2 inv ag	NCOA2 inhibitor	NCOA1 inh	NCOA3 inh	Gli-Sufu confirm	Gli cytotox	Wnt3a counter
Cc1cc(C(=O)CN2C(=O)c3ccccc3S2(=O)=O)c(C)n1-c1ccccc1	15	-10	41	-12	-5	.	.	.
O=C(Nc1nnc(-c2cccnc2)s1)c1cnc2ccccc2c1	.	.	-43	.	.	.	.	.
O=C(CC(c1ccccc1)c1cc(Br)ccc1O)NCCCN1CCOCC1 (stereo not drawn)	52	3	19	2	-21	19	3	-30
CC1CCC2(CC1)CCN(CCCOC(=O)NCc1ccc(Cl)cc1)C2=O (stereo not drawn)	.	.	21	.	.	.	.	.
Brc1ccc(Cn2nnc(-c3ccc(N4CCOCC4)cc3)n2)cc1	.	.	-29	.	.	.	.	.
CC(/C=C1\SC(=O)N(CCCC(=O)O)C1=O)=C\c1ccccc1	60*	20	93*	26	42	73*	12	100*
Cc1cc(N2CCC(C)CC2)nc(NCc2ccccc2)n1	52	19	2	19	13	22	31*	-17
COc1ccc(Cl)cc1NC(=O)C(OC)c1ccccc1 (stereo not drawn)	2	5	-2	-51	7	.	.	.
COc1cc(/C=N/NC(=O)c2ccncc2)ccc1OC(=O)c1ccco1	25	6	-2	-35	-11	.	.	.
CCOC(=O)[C@@]12CCCC=C1N(CCc1ccc(Cl)cc1)C(=O)[C@H]2CC(=O)N1CCCC1	.	.	8	.	.	.	.	.
Cc1ccccc1Cn1cc(CN2[C@@H](CC(C)C)COc3cccc(F)c3S2(=O)=O)nn1	.	.	0	.	.	.	.	.
CC(=O)NCC(=O)NC1CCCc2c1cnn2-c1ccc(C(C)(C)C)cc1 (stereo not drawn)	2	-22	-5	-33	-9	.	.	.
O=C(CSc1nc(=O)n2cc(Cl)ccc2n1)Nc1cccc2ccccc12	91*	26	-1	-20	8	17	9	4
Cc1ccc(N(CC(=O)NCc2ccc(F)cc2)S(=O)(=O)c2c(C)n[nH]c2C)cc1	73*	-25	-20	-4	-19	14	7	-49
COc1ccc(CNc2ncnc3c2[nH]c2ccccc23)cc1	53	8	2	5	15	64*	16	24
CCN(Cc1ccncc1)C(=O)c1cccc(S(=O)(=O)N2CCCCC2)c1	95*	-14	8	-5	3	20	11	-17
CCc1[nH]c(=S)c(C#N)c2c1CCCC2	-2	7	2	-9	12	.	.	.
COc1ccc(NC(=O)COCC(=O)Nc2ccc(C)cc2)cc1	54	13	0	11	15	21	13	-2
